High-throughput results deposited in PubChem by National Center for Advancing Translational Sciences (NCATS).
Compounds with a hit are over-represented: about 7.1% of the library has one in this group of screens.
p53 reactivation: qHTS assay for re-activators of p53 using a Luc reporter | H1299 p53-A138V BP100-luciferase reporter, luminescence, 24 h | Potency, µM (titrated, usually from 92.2 µM), usual class: activators | 0.063% of 320,000 active; further: nearly all actives have a fitted effect of over 45% in size
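H1299 (p53-null), stable ts p53-A138V + BP100-Luc; 1000 cells/well, Opti-MEM/10% FBS; cpd 4 pt, 1:5; 24 h, 37 deg C, 5% CO2; detection reagent 10 min RT; luminescence.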
SW480 rereplic: A quantitative high throughput screen for small molecules that induce DNA re-replication in SW480 colon adenocarcinoma cells. SW480 DNA re-replication, Hoechst DNA content imaging, 48 h. Potency, µM (titrated, usually from 46.1 µM), actives largely listed as activators. 1.8% of 340,000 active. AID 624297, 2012; further: nearly all actives have a fitted effect of over 55% in size
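SW480 cells exposed to compounds for 48 hr at 37 C, 5% CO2, then Hoechst-stained 40 min. Nuclear DNA content imaged by fluorescence scanning (405 nm excitation, 500-530 nm emission); re-replication scored as increased high-intensity nuclei.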
ELG1 genotox: qHTS screen for small molecules that induce genotoxicity in human embryonic kidney (HEK293T) cells expressing luciferase-tagged ELG1 | HEK293T ELG1-luciferase reporter, luminescence, 16 h | Potency, µM (series often up to 46 µM), usual class: activators | 1.3% of 330,000 active | AID 504466, 2011; further: nearly all actives have a fitted effect of over 60% in size
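HEK293T cells expressing luciferase-tagged ELG1 were exposed to compound or DMSO vehicle for 16 hr at 37 °C and 5% CO2. Luciferase activity was then measured with ONE-Glo after 30 min at room temperature.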
AT treatment: qHTS Assay for Identifying a Potential Treatment of Ataxia-Telangiectasia | F2112 A-T fibroblasts, KAP-1 phosphorylation AlphaLISA; neocarzinostatin DNA damage 30 min before lysis | Potency, µM (doses to about 57.5 µM), usual class: activators | 0.19% of 320,000 active; further: nearly all actives have a fitted effect of over 45% in size
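hTERT-immortalized A-T patient fibroblasts (F2112), 500 cells/well in OPTI-MEM, 1% FBS, got compounds for 60 min, then NCS for 30 min at 37C. Lysates were then assayed for phospho-KAP-1 by AlphaLISA (anti-pKAP1 donor, anti-KAP1 acceptor beads), 6 hr at 25C.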
ELG1 repair inh: qHTS screen for small molecules that inhibit ELG1-dependent DNA repair in human embryonic kidney (HEK293T) cells expressing luciferase-tagged ELG1 | HEK293T ELG1-luciferase reporter, luminescence, 16 h; DNA damage induced by 5-fluorouridine | Potency, µM (titrated, usually from 46.1 µM), actives largely listed as inhibitors | 2.3% of 330,000 active | AID 504467, 2011; further: nearly all actives have a fitted effect of over 55% in size
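Step one: seed 2,000 cells per well. Step two: pin-transfer compound or DMSO alongside 5-fluorouridine. Step three: incubate 16 hr, 37 °C, 5% CO2. Step four: add ONE-Glo, wait 30 min, read luminescence.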
MCF10A rereplic: A quantitative high throughput screen for small molecules that induce DNA re-replication in MCF 10a normal breast cells. MCF 10A DNA re-replication, Hoechst nuclear intensity, 48 h. Potency, µM (top dose mostly 46.1 µM), actives largely listed as activators. 2.9% of 350,000 active; further: nearly all actives have a fitted effect of over 50% in size
Large screens that a line does not name were inactive. The call rests on the fitted dose curve; in most records, active means well fitted curve in the direction sought with a large enough effect; inconclusive means small, poorly fitted or top-dose-only effect, or another doubt; inactive means no such curve, though single readings can be large; an effect the other way counts as inactive or inconclusive.

S=C(NCCN1CCCCC1)Nc1ccccc1	none
Cc1cc(C)c(OCC(=O)Nc2nc3ccccc3[nH]2)c(C)c1	MCF10A rereplic 0.82µM
Cc1ccccc1OCc1nc2c3cnn(C)c3ncn2n1	p53 reactivation inconclusive, ELG1 genotox 5.8µM, ELG1 repair inh inconclusive
N#C/C(=C/c1ccc(-c2ccc(S(N)(=O)=O)cc2)o1)C(=O)Nc1ccccc1	ELG1 repair inh inconclusive
Cc1nc2ccccn2c1C(=O)N/N=C/c1ccc([N+](=O)[O-])o1	p53 reactivation inconclusive, SW480 rereplic inconclusive, ELG1 repair inh 10µM, MCF10A rereplic inconclusive
Cc1cc(C)n2nc(C(=O)OCC(=O)c3ccccc3)nc2n1	SW480 rereplic 8.2µM, ELG1 repair inh inconclusive, MCF10A rereplic inconclusive
CC1Cc2ccccc2N1C(=O)Cn1cnc2c1c(=O)n(C)c(=O)n2C (configuration not stated)	none
Cc1ccc(S(=O)(=O)N2CCN(C(=O)c3ccc4ccccc4n3)CC2)c(C)c1	p53 reactivation inconclusive, ELG1 repair inh inconclusive
O=C(NCCOc1ccc(Cl)cc1)c1cccc(S(=O)(=O)N2CCCC2)c1	ELG1 repair inh 8.91µM, MCF10A rereplic inconclusive
COCCN(C(=O)COC(=O)CNC(=O)c1ccc(C)cc1)c1c(N)n(Cc2ccccc2)c(=O)[nH]c1=O	none (no result: p53 reactivation, ELG1 genotox, AT treatment, ELG1 repair inh)
CN(CCOc1ccccc1)C(=O)C1CCN(C(=O)c2ccc(F)cc2)CC1	none
FCCCOc1ccc(-c2nccc(-c3ccc(Cl)cc3)n2)cc1	ELG1 repair inh inconclusive
O=C(CSc1c2c(nc3cc(Cl)ccc13)CCCC2)NCCN1CCOCC1	SW480 rereplic inconclusive, MCF10A rereplic inconclusive
Cc1ccc(-c2nc(-c3ccncc3)no2)cc1	p53 reactivation inconclusive, ELG1 genotox 3.66µM, ELG1 repair inh inconclusive
COC(=O)C1=C(C)Nc2[nH]c(=S)[nH]c(=O)c2C1c1ccc(OC)cc1 (configuration not stated)	none
CCN(CC(=O)Nc1ccc(NC(C)=O)cc1)C(=O)c1ccc(=O)[nH]c1	none
COc1ccc(OC)c(-c2cc(C(=O)Nc3ccccc3C(N)=O)c3ccccc3n2)c1	none (no result: p53 reactivation, ELG1 genotox, AT treatment, ELG1 repair inh)
COc1ccc(-n2nnnc2SCC(=O)Nc2cc(OC)c([N+](=O)[O-])cc2C)cc1	ELG1 repair inh inconclusive, MCF10A rereplic 4.6µM
O=C(N/N=C/c1cc([N+](=O)[O-])ccc1O)c1cccc2cc[nH]c12	SW480 rereplic 7.31µM, ELG1 repair inh 4.61µM, MCF10A rereplic inconclusive
CC(Oc1ccc(Cl)cc1Cl)c1nc(-c2ccc(NC(=O)c3ccncc3)cc2)no1 (configuration not stated)	SW480 rereplic inconclusive, ELG1 repair inh 18µM, MCF10A rereplic 23µM
O=C(Nc1nc2ccccc2s1)c1ccc(Cl)s1	p53 reactivation inconclusive, ELG1 genotox 1.2µM, ELG1 repair inh inconclusive
NNC(=O)c1nn(-c2ccc(Cl)cc2)cc1O	SW480 rereplic 20.6µM
O=C(CSc1ncnc2c1cnn2-c1ccccc1)Nc1ccc2c(c1)OCO2	MCF10A rereplic 15µM
Cc1[nH]c2ccc(C(=O)N3CCN(c4ccc(F)cc4)CC3)cc2c1C	none
O=C(Nc1ccccc1Cl)N(Cc1nc2ccccc2c(=O)[nH]1)Cc1cccs1	ELG1 repair inh inconclusive
Fc1ccc(-n2nnc(-c3ccccc3Cl)n2)cc1	none
O=C(Nc1nc(=O)c2ccccc2s1)c1ccccc1	p53 reactivation inconclusive, ELG1 genotox 7.3µM, ELG1 repair inh inconclusive
C=CCn1c(CCCNC(=O)C(C)(C)C)nc2ccccc21	p53 reactivation inconclusive
Cc1ccccc1NC(=O)C1CCCN1S(=O)(=O)c1ccccc1C(F)(F)F (configuration not stated)	none
COc1cc(/C=C/C(=O)OCc2cn3cc(Cl)ccc3n2)ccc1O	SW480 rereplic inconclusive, ELG1 repair inh inconclusive, MCF10A rereplic 10µM
COc1cccc(C(=O)NC(C)CCc2ccccc2)c1 (configuration not stated)	SW480 rereplic inconclusive
CCOC(=O)c1sc(NC(=O)c2cccc(S(=O)(=O)N3c4ccccc4CC3C)c2)cc1C (configuration not stated)	SW480 rereplic inconclusive, MCF10A rereplic 8.2µM
COc1ccc(CCNC(=O)CN2C(=O)COc3ccc(S(=O)(=O)N4CCCC4)cc32)c(OC)c1	none
COC(=O)c1ccc(CN(c2ccc(C)cc2)S(=O)(=O)c2ccc3c(c2)OCCO3)o1	AT treatment inconclusive, ELG1 repair inh 20.6µM, MCF10A rereplic inconclusive
CCn1c(-c2ccc(F)cc2)cnc1SCC(=O)N1CCc2ccccc21	p53 reactivation inconclusive, ELG1 repair inh inconclusive (no result: SW480 rereplic, MCF10A rereplic)
Cc1cccc(NS(=O)(=O)c2ccc(C)c(C(=O)NCCCN3CCOCC3)c2)c1	MCF10A rereplic inconclusive
COc1ccccc1C(=O)N1CCN(CCNC(=O)C(=O)Nc2ccc(Br)c(C)c2)CC1	ELG1 repair inh inconclusive
COc1ccccc1-n1c(-c2ccccc2)c[nH]c1=S	MCF10A rereplic 5.17µM
Cc1ccc(NC(=O)Nc2ccc(C(=O)N3CCOCC3)cc2)cc1	none
C/C(=N\NC(=O)c1ccc(N/N=C(\C)c2ccc(O)cc2)cc1)c1ccc(O)cc1	ELG1 repair inh 8.2µM, MCF10A rereplic 20.6µM
CN(C)N=Nc1nc2c(c(=O)n(C)c(=O)n2C)n1CC1CO1 (configuration not stated)	SW480 rereplic 16.4µM, ELG1 genotox inconclusive, ELG1 repair inh inconclusive, MCF10A rereplic 16.4µM
C=CCOC(=O)C1=C(C)NC(=S)NC1/C=C/c1ccccc1 (configuration not stated)	SW480 rereplic 15µM, ELG1 repair inh inconclusive
NCC1CC2c3ccccc3C1c1ccccc12 (configuration not stated)	SW480 rereplic 23.1µM
Oc1c(C=Nc2ccccc2)sc2ccccc12	MCF10A rereplic inconclusive
